Assay results reported in PubChem BioAssay (Tox21).
Results filed as inconclusive are left out. Active and inactive are the calls of the source. Unless noted, calls follow the shape of the dose curve; as a rule, active = well fitted curve in the direction sought with a large enough effect in the repeat runs; inconclusive = weak or mixed curves; inactive = no such curve, though single readings can be large; an effect the other way counts as inactive or inconclusive.

Assays:
[1] = target: Estrogen receptor beta (Homo sapiens) (UniProt Q92731); assay: qHTS assay to identify small molecule antagonists of the estrogen receptor beta (ER-beta) signaling pathway (AID 1259378; active = well fitted inhibition curve with a large enough effect in the signal ratio in the repeat runs, not every such curve was filed as active; the % refers to the signal ratio)
Method in brief: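 ER-beta-UAS-bla HEK293T cells in 2% charcoal-stripped FBS medium treated with compound plus 1nM final 17-beta-estradiol for 16 hr at 37C. Beta-lactamase reporter read by FRET substrate fluorescence after 2 hours at room temperature.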

[2] = qHTS assay to identify small molecule agonists of the androgen receptor (AR) signaling pathway in the presence of an antagonist - cell viability counter screen (AID 1259379);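 also: MDA-kb2 human breast cancer cells carrying an MMTV luciferase reporter; series mostly up to about 92 µM; nearly all actives have a fitted effect of over 25% in size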
Method in brief: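 Nilutamide-containing (3.0uM final) MDA-kb2 cultures, 3,000 cells/well, were treated with compounds across 15 concentrations. After 16 hr at 37C with no CO2, cell viability was determined by CellTiter-Fluor fluorescence in the luciferase assay wells.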

[3] = qHTS assay to identify small molecule agonists of the estrogen receptor beta (ER-beta) signaling pathway - cell viability counter screen (AID 1259380); also: nearly all actives have a fitted effect of over 30% in size
Method in brief: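 Steps: plate ER-beta-UAS-bla HEK293T cells, rest 6 hr; add compounds in DMSO; incubate 16 hr at 37C, 5% CO2; add FRET substrate 2 hr; add CellTiter-Glo, wait 30 min at room temperature; read luminescence.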

[4] = qHTS assay to identify small molecule antagonists of the estrogen receptor beta (ER-beta) signaling pathway - cell viability counter screen (AID 1259382); also: series mostly up to about 92 µM; nearly all actives have a fitted effect of over 55% in size
Method in brief: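 Viability is scored by CellTiter-Glo luminescence (30 min, room temperature) in ER-beta-UAS-bla HEK293T wells already read for reporter fluorescence. Compound exposure lasts 16 hr at 37C alongside 1nM 17-beta-estradiol in charcoal-stripped serum medium.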

[5] = qHTS assay to identify small molecule agonists or antagonists of the thyroid stimulating hormone receptor (TSHR) signaling pathway - wild type cell line counter screen (AID 1259384; calls by dose curve)
Method in brief: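 Wild-type Hek293 cells, 800/well, 18 h at 37C, then compound with Ro20-1724 for 30 min RT. cAMP by HTRF (cAMP-d2/anti-cAMP cryptate), 1 h RT, fluorescence read. 15 concentrations, triplicates.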

[6] = target: Thyrotropin receptor (Homo sapiens) (UniProt P16473); assay: qHTS assay to identify small molecule antagonists of the thyroid stimulating hormone receptor (TSHR) signaling pathway (AID 1259385; calls by dose curve; also: nearly all actives have a fitted effect of over 20% in size)
Method in brief: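 TSHR-HEK293 cells (800/well) plated 18 h, then compounds with Ro20-1724 and TSH at 1.5 ng/mL final, 30 min at room temperature. cAMP quantified by HTRF (cAMP-d2/anti-cAMP-cryptate, 1 h); 15 concentrations in triplicate.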

[7] = qHTS assay to identify small molecule agonists of the estrogen receptor alpha (ER-alpha) signaling pathway in the presence of an antagonist - cell viability counter screen (AID 1259386);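 also: series mostly up to about 92 µM; cells exposed to compounds for 22 h at 37 °C before the viability read; nearly all actives have a fitted effect of over 30% in size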
Method in brief: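 In this counter screen, compound effects on VM7Luc4E2 viability were tested in the presence of the antagonist ICI-182,780 at 10.0nM final. Compounds were dosed at 15 concentrations, exposure lasted 22hr, and the CellTiter-Fluor signal was read.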

[8] = target: Progesterone receptor (Homo sapiens) (UniProt P06401); assay: qHTS assay to identify small molecule agonists of the progesterone receptor (PR) signaling pathway (AID 1346784; calls by dose curve; also: nearly all actives have a fitted effect of over 30% in size)
Method in brief: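 PR-UAS-bla HEK 293T cells (beta-lactamase reporter under UAS) in 2% charcoal-stripped FBS, dosed with 23 nL compound after 6 hr, incubated 16hr at 37C. LiveBLAzer B/G FRET substrate added, fluorescence read after 2 hours.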

[9] = target: Estrogen receptor (Homo sapiens) (UniProt P03372); assay: qHTS assay to identify small molecule agonists of the estrogen receptor alpha (ER-alpha) signaling pathway in the presence of an antagonist (AID 1259383; calls by dose curve; also: top concentration of the series differs between compounds; nearly all actives have a fitted effect of over 15% in size)
Method in brief: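 Readout was ERE-driven luciferase luminescence in VM7Luc4E2 cells, which express full-length ER-alpha endogenously. Compounds were tested at 15 concentrations for 22hr alongside 10.0nM ICI-182,780 (final concentration).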

[10] = target: Androgen receptor (Homo sapiens) (UniProt P10275); assay: qHTS assay to identify small molecule agonists of the androgen receptor (AR) signaling pathway in the presence of an antagonist (AID 1259381; calls by dose curve; also: nearly all actives have a fitted effect of over 15% in size)
Method in brief: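 Reporter-gene luminescence from MDA-kb2 cells exposed 16hr at 37C (0% CO2) to 15-point compound titrations with 3.0uM final nilutamide as AR antagonist.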
% is scaled to controls: 0 for no effect and ±100 for the full control effect.

Chain of Estrogen receptor beta (Homo sapiens) (Q92731 whole entry, looked up): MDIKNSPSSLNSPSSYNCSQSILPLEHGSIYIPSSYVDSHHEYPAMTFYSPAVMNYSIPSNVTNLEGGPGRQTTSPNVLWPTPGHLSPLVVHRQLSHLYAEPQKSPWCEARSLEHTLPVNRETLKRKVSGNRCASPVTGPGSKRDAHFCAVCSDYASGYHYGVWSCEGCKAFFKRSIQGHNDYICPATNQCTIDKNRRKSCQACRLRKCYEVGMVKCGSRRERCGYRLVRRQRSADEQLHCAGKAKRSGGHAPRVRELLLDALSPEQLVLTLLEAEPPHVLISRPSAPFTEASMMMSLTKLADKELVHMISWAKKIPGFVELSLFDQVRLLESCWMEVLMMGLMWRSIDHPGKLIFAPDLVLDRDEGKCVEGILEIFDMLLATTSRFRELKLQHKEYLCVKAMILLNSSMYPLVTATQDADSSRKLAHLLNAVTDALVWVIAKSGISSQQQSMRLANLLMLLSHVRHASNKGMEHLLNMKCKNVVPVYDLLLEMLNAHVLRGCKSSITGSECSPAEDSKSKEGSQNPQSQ
Chain of Estrogen receptor (Homo sapiens) (P03372 whole entry, looked up): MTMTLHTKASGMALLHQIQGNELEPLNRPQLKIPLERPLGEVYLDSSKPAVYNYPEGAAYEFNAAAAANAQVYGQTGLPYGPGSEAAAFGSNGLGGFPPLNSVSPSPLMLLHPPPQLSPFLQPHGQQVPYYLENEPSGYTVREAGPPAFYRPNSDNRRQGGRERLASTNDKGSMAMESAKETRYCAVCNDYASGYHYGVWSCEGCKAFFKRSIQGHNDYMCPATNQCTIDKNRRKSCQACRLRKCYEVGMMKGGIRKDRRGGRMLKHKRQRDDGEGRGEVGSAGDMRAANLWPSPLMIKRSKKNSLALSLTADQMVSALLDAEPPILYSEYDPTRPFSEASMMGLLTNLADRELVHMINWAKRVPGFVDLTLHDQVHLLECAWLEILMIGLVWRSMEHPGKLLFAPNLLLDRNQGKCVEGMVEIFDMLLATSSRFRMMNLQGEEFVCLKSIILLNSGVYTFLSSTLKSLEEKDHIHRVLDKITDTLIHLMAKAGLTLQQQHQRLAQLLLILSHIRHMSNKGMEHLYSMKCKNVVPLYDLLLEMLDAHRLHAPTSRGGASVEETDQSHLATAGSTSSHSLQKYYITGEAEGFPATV
Chain of Thyrotropin receptor (Homo sapiens) (P16473 whole entry, looked up): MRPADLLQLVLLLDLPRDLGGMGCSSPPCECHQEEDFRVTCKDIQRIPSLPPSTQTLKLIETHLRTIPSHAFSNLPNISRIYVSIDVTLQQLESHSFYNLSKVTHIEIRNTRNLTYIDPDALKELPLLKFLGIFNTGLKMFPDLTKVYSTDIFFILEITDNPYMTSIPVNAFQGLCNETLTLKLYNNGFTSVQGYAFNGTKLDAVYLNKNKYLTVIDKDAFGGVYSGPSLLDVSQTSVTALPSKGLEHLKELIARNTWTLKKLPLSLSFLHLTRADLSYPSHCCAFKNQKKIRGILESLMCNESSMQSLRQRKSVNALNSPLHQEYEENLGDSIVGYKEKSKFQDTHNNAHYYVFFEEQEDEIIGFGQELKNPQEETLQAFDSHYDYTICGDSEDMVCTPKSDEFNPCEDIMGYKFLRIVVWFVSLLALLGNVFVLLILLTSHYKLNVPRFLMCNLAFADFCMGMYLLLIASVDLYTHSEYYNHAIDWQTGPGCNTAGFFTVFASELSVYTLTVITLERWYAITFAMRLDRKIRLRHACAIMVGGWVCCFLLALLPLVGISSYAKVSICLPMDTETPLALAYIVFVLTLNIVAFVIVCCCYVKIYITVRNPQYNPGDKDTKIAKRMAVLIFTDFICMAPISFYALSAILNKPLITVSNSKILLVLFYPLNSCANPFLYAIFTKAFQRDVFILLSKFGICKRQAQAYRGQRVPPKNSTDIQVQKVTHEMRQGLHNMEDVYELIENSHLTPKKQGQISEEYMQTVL
Chain of Progesterone receptor (Homo sapiens) (P06401 whole entry, looked up): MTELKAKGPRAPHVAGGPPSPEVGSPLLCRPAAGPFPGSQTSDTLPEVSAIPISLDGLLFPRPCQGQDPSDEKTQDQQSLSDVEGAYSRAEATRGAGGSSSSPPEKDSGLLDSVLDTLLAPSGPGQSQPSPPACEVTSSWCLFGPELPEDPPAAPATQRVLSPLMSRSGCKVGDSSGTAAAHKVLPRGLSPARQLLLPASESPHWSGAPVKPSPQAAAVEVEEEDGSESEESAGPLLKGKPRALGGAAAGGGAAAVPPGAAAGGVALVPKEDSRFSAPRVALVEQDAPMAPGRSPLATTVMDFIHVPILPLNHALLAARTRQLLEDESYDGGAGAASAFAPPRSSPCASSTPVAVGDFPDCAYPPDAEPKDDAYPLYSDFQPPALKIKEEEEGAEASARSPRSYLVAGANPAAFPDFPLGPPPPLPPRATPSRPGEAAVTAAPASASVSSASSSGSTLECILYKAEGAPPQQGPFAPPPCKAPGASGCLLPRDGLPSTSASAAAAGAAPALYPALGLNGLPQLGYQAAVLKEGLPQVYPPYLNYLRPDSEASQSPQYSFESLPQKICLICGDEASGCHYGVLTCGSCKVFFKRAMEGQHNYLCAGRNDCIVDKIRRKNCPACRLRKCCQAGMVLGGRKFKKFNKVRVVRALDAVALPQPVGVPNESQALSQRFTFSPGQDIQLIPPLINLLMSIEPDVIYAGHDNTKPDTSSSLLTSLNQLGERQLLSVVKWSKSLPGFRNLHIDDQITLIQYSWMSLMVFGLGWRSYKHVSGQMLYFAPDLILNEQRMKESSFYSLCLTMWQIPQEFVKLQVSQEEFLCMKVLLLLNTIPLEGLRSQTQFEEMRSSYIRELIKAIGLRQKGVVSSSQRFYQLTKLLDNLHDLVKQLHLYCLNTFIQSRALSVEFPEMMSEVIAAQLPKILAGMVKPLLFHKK
Chain of Androgen receptor (Homo sapiens) (P10275 whole entry, looked up): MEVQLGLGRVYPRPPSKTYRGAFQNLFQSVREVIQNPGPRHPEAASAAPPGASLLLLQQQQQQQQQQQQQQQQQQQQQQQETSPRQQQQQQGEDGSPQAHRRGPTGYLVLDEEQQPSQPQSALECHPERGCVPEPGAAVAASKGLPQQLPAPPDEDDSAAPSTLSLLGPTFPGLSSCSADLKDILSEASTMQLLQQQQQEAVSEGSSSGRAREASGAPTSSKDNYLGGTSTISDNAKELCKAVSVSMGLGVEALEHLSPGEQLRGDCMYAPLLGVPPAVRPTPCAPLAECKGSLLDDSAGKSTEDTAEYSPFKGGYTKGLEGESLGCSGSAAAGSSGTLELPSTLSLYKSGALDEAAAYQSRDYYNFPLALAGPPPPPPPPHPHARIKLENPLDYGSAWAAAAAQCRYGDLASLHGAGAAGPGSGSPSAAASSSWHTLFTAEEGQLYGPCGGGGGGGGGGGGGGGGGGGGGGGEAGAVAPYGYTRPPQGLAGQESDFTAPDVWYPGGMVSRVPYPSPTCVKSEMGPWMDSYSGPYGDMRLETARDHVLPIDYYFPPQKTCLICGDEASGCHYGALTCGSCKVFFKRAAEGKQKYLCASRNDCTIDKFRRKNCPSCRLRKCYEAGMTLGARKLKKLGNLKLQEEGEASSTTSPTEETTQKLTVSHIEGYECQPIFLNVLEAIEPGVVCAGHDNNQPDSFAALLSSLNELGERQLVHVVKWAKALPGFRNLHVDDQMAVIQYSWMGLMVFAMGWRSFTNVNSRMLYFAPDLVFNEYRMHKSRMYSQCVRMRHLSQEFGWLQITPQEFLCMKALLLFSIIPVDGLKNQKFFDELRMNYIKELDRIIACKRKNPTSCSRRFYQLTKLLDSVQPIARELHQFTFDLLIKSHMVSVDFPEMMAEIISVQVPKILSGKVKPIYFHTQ

CCOC(=O)[C@H](CCc1ccccc1)N[C@@H](C)C(=O)N1C(=O)N(C)C[C@H]1C(=O)O
inactive: outcome [1] | Potency [2] | Potency [3] | outcome [4] | outcome [5] | outcome [6] | Potency [7] | Potency [8]

CC(=O)N[C@@H](CCC(=O)O)C(=O)O
inactive: outcome [1] | Potency [2] | Potency [3] | outcome [4] | outcome [5] | outcome [6] | Potency [7] | Potency [8]

CCO[Si](CCCS)(OCC)OCC
inactive: outcome [1] | Potency [2] | Potency [3] | outcome [4] | outcome [5] | outcome [6] | Potency [8]

CCCCCCOC(=O)CC
inactive: outcome [1] | Potency [2] | Potency [3] | outcome [4] | outcome [9] | Potency [7] | Potency [8]

O=Cc1ccc(Cl)c(Cl)c1
inactive: outcome [1] | Potency [2] | Potency [3] | outcome [4] | outcome [5] | outcome [6] | Potency [7] | Potency [8]

CCOCCOCCOCC
inactive: outcome [1] | Potency [2] | Potency [3] | outcome [4] | Potency [7]

O=S(=O)(O)c1ccc2cc(O)c(S(=O)(=O)O)cc2c1
inactive: outcome [1] | Potency [2] | Potency [3] | outcome [4] | outcome [5] | outcome [6] | Potency [7] | Potency [8]

CCCCCCCCCCl
inactive: outcome [1] | Potency [2] | Potency [3] | outcome [4] | outcome [5] | outcome [6] | Potency [7] | Potency [8]

NNc1nnc(NN)c2ccccc12
inactive: outcome [1] | Potency [2] | Potency [3] | outcome [4] | outcome [5] | outcome [6] | Potency [7]

CCCCCCCCCCCCCC
inactive: outcome [1] | Potency [2] | Potency [3] | outcome [4] | outcome [5] | outcome [6] | Potency [8]

CC(C)CCCCOC(=O)c1ccccc1C(=O)OCCCCC(C)C
inactive: outcome [1] | Potency [2] | Potency [3] | outcome [4] | Potency [7] | Potency [8]

CCCC/C=C\CCCCCCCCCC=O
inactive: outcome [1] | Potency [2] | Potency [3] | outcome [4] | outcome [5] | outcome [6] | Potency [7]

C[C@H](N)[C@H](O)c1cccc(O)c1
inactive: outcome [1] | Potency [2] | Potency [3] | outcome [4] | outcome [9] | outcome [5] | outcome [6] | Potency [8]

CC(C)=CCOC(=O)c1ccccc1
inactive: outcome [1] | Potency [2] | Potency [3] | outcome [4] | outcome [5] | outcome [6] | Potency [8]

CCCCCCCCSCC
inactive: outcome [1] | Potency [2] | Potency [3] | outcome [4] | outcome [9] | outcome [5] | outcome [6] | Potency [7] | Potency [8]

c1ccc2c(c1)ccc1c3ccccc3ccc21
inactive: outcome [1] | Potency [2] | Potency [3] | outcome [4] | outcome [5] | outcome [6] | Potency [7]

CC(=O)/C=C/C1C(C)=CCC(C)C1(C)C (stereo not given)
inactive: outcome [1] | Potency [2] | Potency [3] | outcome [4] | outcome [5] | outcome [6] | Potency [7] | Potency [8]

C=CC(OCC)OCC
inactive: outcome [1] | Potency [2] | Potency [3] | outcome [4] | Potency [7] | Potency [8]

COC(=O)CCc1ccc(OCC(O)CNC(C)C)cc1 (stereo not given)
inactive: outcome [1] | Potency [2] | Potency [3] | outcome [4] | outcome [5] | outcome [6] | Potency [7] | Potency [8]

CCC(C=O)CC
inactive: outcome [1] | Potency [2] | Potency [3] | outcome [4] | outcome [5] | outcome [6] | Potency [7]

O=C(NCC(O)CO)c1c(I)c(C(=O)NCC(O)CO)c(I)c(N(CCO)C(=O)CO)c1I (stereo not given)
inactive: outcome [1] | Potency [2] | Potency [3] | outcome [4] | outcome [5] | outcome [6] | Potency [7] | Potency [8]

Cc1ccccc1OCC(O)CO (stereo not given)
inactive: outcome [1] | Potency [2] | Potency [3] | outcome [4] | outcome [5] | outcome [6] | Potency [8]

Cc1ccc2c(c1)OCC(=O)CO2
inactive: outcome [1] | Potency [2] | Potency [3] | outcome [4] | outcome [5] | outcome [6] | Potency [7] | Potency [8]

Oc1cn2c(n1)Nc1ccc(Cl)c(Cl)c1C2
inactive: activity change, negative = cytotoxicity [2] 0.214% [at 19 µM] | activity change, negative = cytotoxicity [3] 8.72% [at 19 µM] | activation [10] 1.01% [at 19 µM] | activity change, negative = cytotoxicity [4] 4.54% [at 19 µM] | activation [9] -1.28% [at 19 µM] | cAMP activity change [5] -0.126% [at 18.9 µM] | activity change, negative = inhibition [6] -0.393% [at 19 µM] | activity change, negative = cytotoxicity [7] 5.64% [at 19 µM] | activation [8] -0.586% [at 19 µM]

CC(C)=O
inactive: Potency [2] | Potency [3] | Potency [10] | outcome [4] | outcome [9] | outcome [5] | outcome [6] | Potency [7] | Potency [8]

CC(=C(CCOC(=O)C(C)C)SSC(CCOC(=O)C(C)C)=C(C)N(C=O)Cc1cnc(C)nc1N)N(C=O)Cc1cnc(C)nc1N
inactive: outcome [1] | Potency [2] | Potency [3] | outcome [9] | outcome [5] | outcome [6] | Potency [7] | Potency [8]
